PubChem BioAssay (NCI)
This is part of a sample that, as a whole, favours compounds with a hit. Of some 79,000 tested, about 15% had one in any assay. Activity calls are given as the source filed them. No stated cut-off is given here; in the data, active means growth inhibition above about 70%; inactive means the rest.

Assays:
[1] = NCI Yeast Anticancer Drug Screen. Data for the wt1 strain (AID 149);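 further: 0% = growth of vehicle-treated wt1 cultures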; details: S. cerevisiae wt1 strain (SPY 50644) growth inhibition, stronger effect = higher value
In short: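 wt1 yeast, compound-treated; % growth inhibition vs vehicle control.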

[2] = NCI Yeast Anticancer Drug Screen. Data for the rad50EPP+ strain (AID 151);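 further: 0% = growth of vehicle-treated control cultures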; details: S. cerevisiae rad50 mutant strain, stronger effect = higher value
In short: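 Yeast strain carrying rad50 alteration (rad50EPP+) exposed to compounds; growth inhibition measured relative to vehicle-treated controls.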

[3] = NCI Yeast Anticancer Drug Screen. Data for the rad50 strain (AID 155);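 further: 0% = growth of vehicle-only cultures of the same strain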; details: S. cerevisiae rad50 strain growth inhibition, stronger effect = higher value
In short: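 Genetically altered yeast (DNA repair pathway); compound treatment; growth inhibition vs vehicle ctrl.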

[4] = NCI Yeast Anticancer Drug Screen. Data for the mec2-1 strain (AID 157); details: S. cerevisiae mec2-1 strain, stronger effect = higher value
In short: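 mec2-1 yeast strain, carrying an alteration in DNA damage repair or cell cycle control, was exposed to compounds; growth inhibition was measured relative to vehicle-treated controls.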

[5] = NCI Yeast Anticancer Drug Screen. Data for the rad14 strain (AID 159);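 further: 0% = growth of vehicle-treated control cultures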; details: S. cerevisiae rad14 strain growth inhibition, stronger effect = higher value
In short: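 Test compounds were applied to a repair-deficient yeast strain. Its growth was then compared with that of cultures given vehicle alone, and inhibition was expressed relative to those controls.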

[6] = NCI Yeast Anticancer Drug Screen. Data for the sgs1 mgt1 strain (AID 161);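 further: 0% = growth of cultures given vehicle only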; details: S. cerevisiae sgs1 mgt1 strain, stronger effect = higher value
In short: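 This yeast growth screen uses a strain with defined DNA-repair lesions; compound-treated growth is compared with vehicle-treated growth.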

[7] = NCI Yeast Anticancer Drug Screen. Data for the CLN2oe strain (AID 163);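 further: 0% = growth of vehicle-only control cultures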; details: S. cerevisiae CLN2oe strain, stronger effect = higher value
In short: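 Yeast cells carrying a defined cell-cycle control alteration were exposed to test compounds. Growth inhibition was scored against vehicle-treated control cultures.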

[8] = NCI Yeast Anticancer Drug Screen. Data for the cln2 rad14 strain (AID 165);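 further: 0% = growth equal to vehicle treated cultures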; details: S. cerevisiae cln2 rad14 strain, stronger effect = higher value
In short: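 Yeast carrying cln2 and rad14 alterations (cell cycle control and DNA damage repair) were exposed to compounds. Growth inhibition was measured against vehicle-treated controls.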

[9] = NCI Yeast Anticancer Drug Screen. Data for the bub3 strain (AID 167); details: S. cerevisiae bub3 mutant strain, stronger effect = higher value
In short: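 Yeast carrying a defined mutation is treated with each compound, and growth is compared with that of vehicle-exposed cells to give inhibition.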

[10] = NCI Yeast Anticancer Drug Screen. Data for the wt2 strain (AID 169);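 further: 0% = growth of vehicle-treated yeast cultures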; details: S. cerevisiae wt2 strain growth inhibition, stronger effect = higher value
In short: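 Yeast cells were exposed to test compounds, and growth inhibition was measured relative to vehicle-treated controls.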

[11] = NCI Yeast Anticancer Drug Screen. Data for the mlh1 strain (AID 171);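 further: 0% = growth of vehicle-treated control cultures of the same strain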; details: S. cerevisiae mlh1 strain growth inhibition, stronger effect = higher value
In short: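 Yeast carrying a defined genetic alteration in DNA damage repair or cell cycle control were exposed to test compounds. Growth inhibition was measured relative to vehicle-treated controls.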

[12] = NCI Yeast Anticancer Drug Screen. Data for the sgs1 strain (AID 173);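 further: 0% = growth of vehicle-only control cultures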; details: S. cerevisiae sgs1 mutant, stronger effect = higher value
In short: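 Yeast mutant strains carrying defined defects in DNA damage repair or cell cycle control were exposed to test compounds. Growth inhibition was scored against vehicle-treated controls.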

[13] = NCI Yeast Anticancer Drug Screen. Data for the mlh1 rad18 strain (AID 175); details: S. cerevisiae mlh1 rad18 strain growth inhibition, stronger effect = higher value
In short: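 Growth inhibition of the yeast strain was measured after compound exposure and expressed relative to vehicle-treated controls. The strain carries defined defects in DNA damage repair.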

[14] = NCI Yeast Anticancer Drug Screen. Data for the rad18 strain (AID 177); details: S. cerevisiae rad18 mutant growth inhibition, stronger effect = higher value
In short: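 Yeast carrying a defined DNA damage repair alteration were exposed to compounds. Growth inhibition was expressed relative to vehicle-treated controls.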

[15] = at 5.0 µM (retest, dose inferred, filed as 0.5)
[16] = at 50.0 µM (retest, dose inferred, filed as 5.0)

Measured: growth inhibition

CCCCCC/C(C)=N/Nc1ccc([N+](=O)[O-])cc1[N+](=O)[O-]
inactive: [1]; at 1.2 µM 8% | [1]; at 3.7 µM 1% | [1]; at 11.0 µM 4% | [1]; at 33.0 µM -7% | [1]; at 100.0 µM -13% | [2]; at 1.2 µM -7% | [2]; at 3.7 µM -21% | [2]; at 11.0 µM 14% | [2]; at 33.0 µM 22% | [2]; at 100.0 µM 23% | [3]; at 1.2 µM -18% | [3]; at 3.7 µM -18% | [3]; [15] -3% | [3]; at 11.0 µM -18% | [3]; at 33.0 µM -32% | [3]; [16] 21% | [3]; at 50.0 µM -0.35% | [3]; at 100.0 µM 14% | [4]; at 1.2 µM -3% | [4]; at 3.7 µM -4% | [4]; [15] 1% | [4]; at 11.0 µM -3% | [4]; at 33.0 µM -9% | [4]; [16] 43% | [4]; at 50.0 µM -9.7% | [4]; at 100.0 µM -8% | [5]; at 1.2 µM -1% | [5]; at 3.7 µM -2% | [5]; at 11.0 µM 17% | [5]; at 33.0 µM 23% | [5]; at 100.0 µM 2% | [6]; [15] 3% | [6]; [16] 15% | [6]; at 50.0 µM -5.7% | [7]; at 1.2 µM -11% | [7]; at 3.7 µM -10% | [7]; at 11.0 µM -14% | [7]; at 33.0 µM -18% | [7]; at 100.0 µM -19% | [8]; [15] -4% | [8]; at 50.0 µM 30.9% | [9]; at 1.2 µM -8% | [9]; at 3.7 µM -4% | [9]; [15] 7% | [9]; at 11.0 µM -8% | [9]; at 33.0 µM -13% | [9]; at 50.0 µM 20.1% | [9]; at 100.0 µM -12% | [10]; at 1.2 µM -13% | [10]; at 3.7 µM -4% | [10]; at 11.0 µM 5% | [10]; at 33.0 µM 8% | [10]; at 100.0 µM 29% | [11]; at 1.2 µM -13% | [11]; at 3.7 µM -8% | [11]; at 11.0 µM -8% | [11]; at 33.0 µM -11% | [11]; at 100.0 µM -18% | [12]; at 1.2 µM -14% | [12]; at 3.7 µM -8% | [12]; at 11.0 µM 8% | [12]; at 33.0 µM 3% | [12]; at 100.0 µM 29% | [13]; [15] -6% | [13]; [16] 58% | [13]; at 50.0 µM -0.8% | [14]; at 1.2 µM -8% | [14]; at 3.7 µM -9% | [14]; at 11.0 µM -8% | [14]; at 33.0 µM -1% | [14]; at 100.0 µM -36%
active: [8]; [16] 77% | [9]; [16] 91%
